Measured values taken from article PMC4336329 (PLoS ONE, 2015).
In all, about 310,000 compounds went through this assay and about 14,000 (4.5%) showed an effect of 50% or more. Effects have a minus sign here. The full list was thinned out, with strong results kept by preference.

molecular target: human ether-à-go-go-related gene (hERG) potassium channel (human, UniProt Q12809); assay: primary screen, population patch clamp on CHO cells stably expressing hERG; higher = less effect of the substance
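Further: peak tail current of the secondary pulse compared with the same well before compound.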

Sequence of human ether-à-go-go-related gene (hERG) potassium channel (Q12809 whole entry, looked up): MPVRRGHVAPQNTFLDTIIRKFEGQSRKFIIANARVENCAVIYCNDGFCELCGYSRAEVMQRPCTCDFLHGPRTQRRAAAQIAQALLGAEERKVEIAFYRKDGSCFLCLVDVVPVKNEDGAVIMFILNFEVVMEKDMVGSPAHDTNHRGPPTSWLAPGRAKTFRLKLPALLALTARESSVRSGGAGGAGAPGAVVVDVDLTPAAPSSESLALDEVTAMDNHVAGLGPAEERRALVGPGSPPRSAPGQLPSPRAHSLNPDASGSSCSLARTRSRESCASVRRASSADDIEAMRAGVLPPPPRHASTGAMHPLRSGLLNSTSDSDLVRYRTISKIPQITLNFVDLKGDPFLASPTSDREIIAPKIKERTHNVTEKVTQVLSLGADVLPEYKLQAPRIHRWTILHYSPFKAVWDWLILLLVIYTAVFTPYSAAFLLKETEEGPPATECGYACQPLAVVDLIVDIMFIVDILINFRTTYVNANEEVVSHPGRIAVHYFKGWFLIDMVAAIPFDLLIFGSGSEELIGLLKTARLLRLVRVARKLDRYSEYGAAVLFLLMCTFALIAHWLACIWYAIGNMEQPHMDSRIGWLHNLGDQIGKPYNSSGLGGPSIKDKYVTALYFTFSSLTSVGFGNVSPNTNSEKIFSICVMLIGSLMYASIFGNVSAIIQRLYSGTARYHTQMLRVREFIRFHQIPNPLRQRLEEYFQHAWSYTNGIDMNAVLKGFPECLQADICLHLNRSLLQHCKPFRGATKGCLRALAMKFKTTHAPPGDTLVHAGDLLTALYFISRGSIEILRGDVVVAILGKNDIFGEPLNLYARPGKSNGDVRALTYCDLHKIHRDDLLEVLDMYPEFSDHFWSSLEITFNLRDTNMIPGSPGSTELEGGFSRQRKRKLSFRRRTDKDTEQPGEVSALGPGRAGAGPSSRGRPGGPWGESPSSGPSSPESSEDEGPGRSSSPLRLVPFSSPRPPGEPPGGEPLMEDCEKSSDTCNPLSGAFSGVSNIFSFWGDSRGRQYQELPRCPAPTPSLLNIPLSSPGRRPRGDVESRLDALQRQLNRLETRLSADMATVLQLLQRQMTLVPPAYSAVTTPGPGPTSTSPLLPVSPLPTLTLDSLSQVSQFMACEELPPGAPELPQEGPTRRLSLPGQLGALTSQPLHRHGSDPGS

| SMILES | hERG current change (%, negative = inhibition) at 10uM [%] |
| --- | --- |
| O=C(Nc1ccccc1)C1=C(O)CC(c2ccoc2)CC1=Nc1ccccc1 (stereo not drawn) | 15 |
| O=C(COC(=O)c1cc([N+](=O)[O-])ccc1N1CCOCC1)c1ccc(F)cc1 | -55.9 |
| CCOc1ccc(C(=O)NC2CC3CCCC(C2)N3Cc2ccccc2)cc1 (stereo not drawn) | -57.5 |
| CCCOC(=O)c1ccc(Nc2nc(C)cc(=O)[nH]2)cc1 | 3.46 |
| CCN(CC)CCN(Cc1cc2cc3c(cc2[nH]c1=O)OCO3)C(=S)NCc1ccco1 | -55.8 |
| CC(C)n1c(O)c(N=NC(=O)C2COc3ccccc3O2)c2ccccc21 (stereo not drawn) | 12.4 |
| CCc1cc(C(=O)OC)c(NC(=O)CSc2nccn2C)s1 | -56.9 |
| CN(CCc1ccccn1)C1CCCN(S(=O)(=O)c2ccccc2Cl)C1 (stereo not drawn) | -46.5 |
| CC1(C)Cc2ccccc2-c2nnc(SCc3ccc(C#N)cc3)n21 | -58.9 |
| COc1cc(/C=C/C(=O)OCC(=O)c2c(N)n(C)c(=O)n(C)c2=O)ccc1OC(F)F | 6.4 |
| CCC(NC(=S)NC1CCCCC1)c1ccc(C(C)C)cc1 (stereo not drawn) | 13.7 |
| O=C(Cn1c(=O)n(Cc2ccc3c(c2)OCO3)c(=O)c2ccccc21)N1CCCc2ccccc21 | 4.46 |
| COc1cc2c(-c3ccc4[nH]ccc4c3)c(-c3ccc(C#N)cc3)oc(=O)c2cc1OC | 20.9 |
| CC1CCN(CCc2nc3cc(NC(=O)C(C)C)ccc3n2C)CC1 | -0.549 |
| CC(=O)NCCn1c(SCC(=O)c2ccccc2)nc2ccccc2c1=O | -29.9 |
| COc1ccc(C(=O)C23CN4CN(CN(C4)C2)C3)cc1 | 4.01 |
| CCN(CC)C(=O)c1c[nH]c2ccc(S(=O)(=O)Nc3cc(C)cc(C)c3)cc2c1=O | -0.741 |
| Cc1ccc(-c2nc(CSCC(=O)N3CCN(C(=O)c4ccco4)CC3)c(C)o2)cc1 | -32.7 |
| CC(C)NC(=O)COC(=O)c1cccc(NS(=O)(=O)/C=C/c2ccccc2)c1 | -18 |
| CCOc1ccccc1CNC(=O)Cn1ccc2cc(S(=O)(=O)N3CCCCCC3)ccc21 | 10.4 |
| NC(=O)C(c1ccccc1)c1ccc(C(=O)c2ccccc2)cc1 (stereo not drawn) | 3.08 |
| Cn1c(SCc2cc(=O)n3cc(Br)ccc3n2)nnc1C1COc2ccccc2O1 (stereo not drawn) | -72 |
| O=C(CCSc1nc(-c2ccco2)cc(C(F)(F)F)n1)NCC1CCCO1 (stereo not drawn) | -8.69 |

| SMILES | hERG current change (%, negative = inhibition) at 10uM [%] |
| --- | --- |
| O=C(Nc1ccccc1Br)C(=O)N1CCCC1 | 3.44 |
| OCCOCCn1c(CCNc2nc(-c3ccc(Cl)cc3)cs2)nc2cc(Cl)c(Cl)cc21 | 3.83 |
| O=C(Nc1nnc(SCc2ccc(Cl)cc2)s1)C1CCCO1 (stereo not drawn) | -21.9 |
| O=C(CSc1nnc(-c2ccco2)o1)Nc1c(F)cccc1F | -1.95 |
| Cl.O=C(Nc1ccc(C(=O)OC[C@@H]2CCCN3CCCC[C@H]23)cc1)c1cccc(Br)c1 | -69.3 |
| CCOc1ccc(-c2nnc(N3CCCCC3)c3ccccc23)cc1 | -6.17 |
| COc1ccc(C(=O)CC(=O)C(=O)Nc2cc(OC)c(OC)c(OC)c2)cc1 | 8.58 |
| CCCCOc1ccc(C(=O)OC2CC(C)N(C)CC2C)cc1 (stereo not drawn) | -25.4 |
| O=C(O)CCc1nc2cccnc2n1Cc1ccccc1 | -24.6 |
| CN1CCN(C(=O)/C(=C/c2ccco2)NC(=O)c2ccccc2)CC1 | -67.6 |
| CSc1nccc(-c2nn(-c3ccc(C)cc3)ccc2=O)n1 | -15 |
| CC(OCC(O)CN(C)Cc1nc2ccccc2c(=O)[nH]1)c1ccc(Cl)cc1 (stereo not drawn) | -34 |
| N#CC(C#N)=Cc1c[nH]c(=O)c(C#N)c1Nc1ccccc1 | 16.1 |
| COc1ccccc1C(=O)NNC1=C(C(=O)C(F)(F)F)CCC1 | -2.03 |
| CC1(c2ccccc2)CC(C)(C)N2C(=O)C(=O)c3cccc1c32 (stereo not drawn) | 19.6 |
| CCO[C@@H]1OC(C(=O)NCc2ccccc2)=C[C@H](C(C)(C)C)[C@H]1CCCO | -10.5 |
| COc1ccc(N2CCN(CCCNC(=O)CC3Oc4ccc(C)cc4NC3=O)CC2)cc1 (stereo not drawn) | -55.5 |
| O=C(O)c1cccc(CN2C(=O)CSC2=O)c1 | 19.4 |
| CCN1CCN(c2cc(C)c3cc(NC(=O)Cc4ccc(OC)c(OC)c4)ccc3n2)CC1 | -10.5 |
| CCOC(=S)N/C(=N\S(C)(=O)=O)c1ccccc1 | -2.92 |
| N#CCC(=O)N1CCN(Cc2ccc3c(c2)OCO3)CC1 | 16.3 |
| COc1ccc(CN2CCc3ccccc3C2)c(OC)c1 | -28.4 |
